For 19 molecules, outcome and potentiation results are on record in PubChem BioAssay.

The source made the active and inactive calls.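 How the source made its calls: active means mean duplicate potentiation above the buffer control mean plus 5 SD of buffer wells; inactive means the rest.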

Sequence of Potassium voltage-gated channel subfamily KQT member 2 (Rattus norvegicus) (O88943 whole entry, looked up): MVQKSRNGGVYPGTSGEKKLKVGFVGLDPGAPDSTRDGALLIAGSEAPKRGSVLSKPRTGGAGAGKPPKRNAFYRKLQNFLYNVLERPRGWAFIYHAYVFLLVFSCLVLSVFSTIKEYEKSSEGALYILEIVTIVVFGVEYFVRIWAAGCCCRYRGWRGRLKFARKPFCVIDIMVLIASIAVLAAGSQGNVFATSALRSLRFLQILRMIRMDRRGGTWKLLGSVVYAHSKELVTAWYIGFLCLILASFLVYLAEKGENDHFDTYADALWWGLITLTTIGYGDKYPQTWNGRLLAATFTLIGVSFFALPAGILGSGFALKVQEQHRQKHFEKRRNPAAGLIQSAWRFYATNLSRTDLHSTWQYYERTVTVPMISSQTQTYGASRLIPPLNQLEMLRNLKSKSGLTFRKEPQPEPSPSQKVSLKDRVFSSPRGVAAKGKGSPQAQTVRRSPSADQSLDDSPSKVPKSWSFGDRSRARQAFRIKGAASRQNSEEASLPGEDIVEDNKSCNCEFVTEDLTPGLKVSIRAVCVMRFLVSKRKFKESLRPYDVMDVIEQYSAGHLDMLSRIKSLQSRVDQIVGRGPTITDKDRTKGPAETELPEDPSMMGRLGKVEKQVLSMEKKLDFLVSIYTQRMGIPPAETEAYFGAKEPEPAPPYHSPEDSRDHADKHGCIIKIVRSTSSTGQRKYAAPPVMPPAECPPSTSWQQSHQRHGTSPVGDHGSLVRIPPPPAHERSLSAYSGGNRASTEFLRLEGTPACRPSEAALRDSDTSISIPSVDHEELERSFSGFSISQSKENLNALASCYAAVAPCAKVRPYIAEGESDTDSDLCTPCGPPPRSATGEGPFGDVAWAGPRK

The experiment concerns the target Potassium voltage-gated channel subfamily KQT member 2 (Rattus norvegicus) (UniProt O88943). As to the kind of experiment: KCNQ2 thallium flux enhancement – KCNQ2-CHO-K1 cells, selectivity assay for KCNQ1 potentiator project (AID 493009).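 Further: assay conditions were tuned for KCNQ1 rather than KCNQ2 modulators; signal is max minus min fluorescence divided by baseline after thallium stimulus.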 Particulars: FluxOR thallium flux fluorescence, at 10 µM; active compounds read high, scaled: buffer 0, activator control 100.
For `CC(=O)Nc1ccc(/C=N/NC(=O)c2cccc(S(=O)(=O)N3CCOCC3)c2)cc1`, the result was inactive.

On to `Cc1ccc2cc(/C=N/NC(=O)CN3CCCCC3)c(Cl)nc2c1`, for which the result was inactive.

Regarding `COc1cc2c(cc1NC(=O)CSc1nnc(COc3ccc(Cl)cc3)n1C)oc1ccccc12`, the result was inactive.

In the case of `Cc1ccc(OCCn2c(=S)[nH]c3ccccc32)c(C(C)C)c1`, the outcome was inactive.

With `CN(CC(=O)NCc1ccccc1Cl)CC(=O)Nc1cccc(F)c1`, the result was inactive.

In the case of `COc1cccc(NC(=S)N/N=C2/CCCCc3ccccc32)c1`, the outcome was inactive.

Turning to `Cc1ccsc1/C=N\NC(=O)c1n[nH]c2c1CCC2`, the outcome was inactive.

`CCn1c2ccccc2c2cc(CC(N)=O)ccc21`: the outcome was inactive.

As for `Cc1ccc(C2C(C#N)=C(N)OC3=C2C(=O)CC(C)(C)C3)s1` (centres undefined), the result was inactive.

`O=C(CNC(=S)NC(=O)c1ccc(Br)o1)c1ccccc1`: the outcome was inactive.

As to `Cc1cccc(C(=O)NC(=S)NNC(=O)COc2c(C)cccc2C)c1`, the potentiation is 176% (active).

Consider `CCCn1c(=O)c(C(=O)NNC(=O)c2ccc(Cl)cc2Cl)c(O)c2ccccc21`, for which the potentiation is 154% (active).

With `Cc1[nH]c(=S)c(C#N)c(C)c1Cc1ccc(Cl)cc1Cl`, the result was inactive.

With `CCCCS(=O)(=O)/C=C\C=C/S(=O)(=O)CCCC`, the outcome was inactive.

Take `O=C(Nc1nnc(-c2ccccc2)o1)c1cc(Cl)sc1Cl`: the potentiation is 148% (active).

For `O=C(CNc1ccc(Br)cc1)NNC1=NCCC1`, the potentiation was 142% (active).

With `Cc1ccc(C)c(NC(=S)NNC(=O)c2csc3c2CCCC3)c1`, the outcome was inactive.

On to `Cc1ccc(NC(=O)Nc2ccc3c(c2)CCC3)cc1`, for which the outcome was inactive.

For `Cc1nnnn1/C(=C\c1ccccc1)C(=O)OCC(=O)Nc1ccc(Cl)cc1F`, the result was inactive.
